# Tests used:
# Test in all cases: PBM binding z-score (relative to random genomic background probes); higher = stronger binding; sequences stand for … in GC…GCGATTGACAGCGTAGAATGAAGG
# [1] = system: FXR:RXRa (NR concentration 270 nM, RXRa partner concentration 90 nM)
# Outline: (§1)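 Ligand-free nuclear receptor dimers were applied to custom Agilent 4×180K protein-binding microarrays whose double-stranded probes carried direct-repeat seeds, single-nucleotide variants, half-site ablations and random human genomic background sequences in 34-nt variable regions. Incubation lasted 1 h. Binding z-scores were computed against the random background probes from regression-normalized fluorescence.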
# [2] = system: LXRa:RXRa (NR concentration 270 nM, RXRa partner concentration 90 nM)
# Outline: as §1
# [3] = system: LXRa homodimer (NR concentration 270 nM)
# Outline: as §1
# [4] = system: LXRb:RXRa (NR concentration 270 nM, RXRa partner concentration 90 nM)
# Outline: as §1
# [5] = system: LXRb homodimer (NR concentration 270 nM)
# Outline: as §1
# [6] = system: PPARa:RXRa (NR concentration 270 nM, RXRa partner concentration 90 nM)
# Outline: as §1
# [7] = system: PPARg:RXRa (NR concentration 180 nM, RXRa partner concentration 90 nM)
# Outline: as §1
# [8] = system: PPARg:RXRa 270nM:90nM, anti-RXR (NR concentration 270 nM, RXRa partner concentration 90 nM)
# Outline: as §1
# [9] = system: PPARg:RXRa 30nM:10nM, anti-RXR (NR concentration 30 nM, RXRa partner concentration 10 nM)
# Outline: as §1
# [10] = system: PPARg:RXRa 90nM:30nM, anti-RXR (NR concentration 90 nM, RXRa partner concentration 30 nM)
# Outline: as §1
sequence,measurement,setting,value
AGAACGAGGGCACGCTGATTTGATAGCAGAGTAG,PBM binding z-score,[1],0.707
same,PBM binding z-score,[2],0.541
same,PBM binding z-score,[3],-0.464
same,PBM binding z-score,[4],0.172
same,PBM binding z-score,[5],-0.795
same,PBM binding z-score,[6],2.31
same,PBM binding z-score,[7],2.24
same,PBM binding z-score,[8],1.79
same,PBM binding z-score,[9],0.45
same,PBM binding z-score,[10],1.1
CCTAGTTGGTCAGGGTCACACACGCTATAGGTAC,PBM binding z-score,[1],3.57
same,PBM binding z-score,[2],3.05
same,PBM binding z-score,[3],0.771
same,PBM binding z-score,[4],3.33
same,PBM binding z-score,[5],0.27
same,PBM binding z-score,[6],4.17
same,PBM binding z-score,[7],3.28
same,PBM binding z-score,[8],3.51
same,PBM binding z-score,[9],1.5
same,PBM binding z-score,[10],2.6
CCTGGTTGGTCAAGGTCACACACGCTATAGGTAC,PBM binding z-score,[1],4.28
same,PBM binding z-score,[2],4.07
same,PBM binding z-score,[3],2.43
same,PBM binding z-score,[4],3.92
same,PBM binding z-score,[5],1.12
same,PBM binding z-score,[6],4.3
same,PBM binding z-score,[7],2.92
same,PBM binding z-score,[8],3.15
same,PBM binding z-score,[9],1.15
same,PBM binding z-score,[10],2.22
TCGAGTAGGTTAGGGGCGTTCAGAATGGCGTCGA,PBM binding z-score,[1],0.341
same,PBM binding z-score,[2],0.362
same,PBM binding z-score,[3],-0.22
same,PBM binding z-score,[4],0.565
same,PBM binding z-score,[5],-0.227
same,PBM binding z-score,[6],0.892
same,PBM binding z-score,[7],0.197
same,PBM binding z-score,[8],1.54
same,PBM binding z-score,[9],0.846
same,PBM binding z-score,[10],1.56
GGAACGAGGGCAAGTTGATGGCAGAGTTTGATGG,PBM binding z-score,[1],0.782
same,PBM binding z-score,[2],0.592
same,PBM binding z-score,[3],-0.0865
same,PBM binding z-score,[4],-0.0137
same,PBM binding z-score,[5],-0.434
same,PBM binding z-score,[6],1.55
same,PBM binding z-score,[7],0.994
same,PBM binding z-score,[8],0.903
same,PBM binding z-score,[9],-0.146
same,PBM binding z-score,[10],0.602
CCTTACGGCTCACGAGGTTATAGCACGACGAGCG,PBM binding z-score,[1],0.307
same,PBM binding z-score,[2],0.723
same,PBM binding z-score,[3],0.155
same,PBM binding z-score,[4],0.376
same,PBM binding z-score,[5],-0.33
same,PBM binding z-score,[6],0.625
same,PBM binding z-score,[7],0.887
same,PBM binding z-score,[8],0.128
same,PBM binding z-score,[9],-0.0191
same,PBM binding z-score,[10],0.0892
TGAATGAGGTTAAAGATTAGGGAACGTGGCGTCG,PBM binding z-score,[1],2.45
same,PBM binding z-score,[2],2.05
same,PBM binding z-score,[3],-0.0169
same,PBM binding z-score,[4],1.38
same,PBM binding z-score,[5],0.449
same,PBM binding z-score,[6],3.74
same,PBM binding z-score,[7],3.78
same,PBM binding z-score,[8],4.94
same,PBM binding z-score,[9],2.32
same,PBM binding z-score,[10],4.36
TGTCAAAGTTCAGAGGTAACGTAAGTATCCACAC,PBM binding z-score,[1],4.53
same,PBM binding z-score,[2],4.37
same,PBM binding z-score,[3],1.55
same,PBM binding z-score,[4],2.56
same,PBM binding z-score,[5],0.204
same,PBM binding z-score,[6],4.07
same,PBM binding z-score,[7],6.27
same,PBM binding z-score,[8],6.33
same,PBM binding z-score,[9],3.46
same,PBM binding z-score,[10],6.02
ATATGTAGGTTAGCTGGGCTCATTCAGACTAGGC,PBM binding z-score,[1],-0.0917
same,PBM binding z-score,[2],-0.146
same,PBM binding z-score,[3],-0.339
same,PBM binding z-score,[4],-0.294
same,PBM binding z-score,[5],-0.171
same,PBM binding z-score,[6],1.98
same,PBM binding z-score,[7],2.71
same,PBM binding z-score,[8],2.34
same,PBM binding z-score,[9],0.752
same,PBM binding z-score,[10],1.5
GCTCGGAGGACATGGTCAGAGCTTTGTCCGTAGA,PBM binding z-score,[1],-0.823
same,PBM binding z-score,[2],-0.697
same,PBM binding z-score,[3],-0.873
same,PBM binding z-score,[4],-1.01
same,PBM binding z-score,[5],-1.56
same,PBM binding z-score,[6],-0.666
same,PBM binding z-score,[7],-0.763
same,PBM binding z-score,[8],-0.775
same,PBM binding z-score,[9],-1.35
same,PBM binding z-score,[10],-1.09
TGTCAAAGTTCATAGGTAACGTAAGTATCCACAC,PBM binding z-score,[1],6.65
same,PBM binding z-score,[2],5.95
same,PBM binding z-score,[3],4.17
same,PBM binding z-score,[4],4.02
same,PBM binding z-score,[5],1.38
same,PBM binding z-score,[6],5.13
same,PBM binding z-score,[7],7.92
same,PBM binding z-score,[8],7.41
same,PBM binding z-score,[9],4.42
same,PBM binding z-score,[10],6.63
CCGACTGGGGCAAGGTTGCCATAACGCACAGCCA,PBM binding z-score,[1],-0.306
same,PBM binding z-score,[2],-0.375
same,PBM binding z-score,[3],-0.461
same,PBM binding z-score,[4],-0.29
same,PBM binding z-score,[5],-1.05
same,PBM binding z-score,[6],0.601
same,PBM binding z-score,[7],1.87
same,PBM binding z-score,[8],2.77
same,PBM binding z-score,[9],0.553
same,PBM binding z-score,[10],2.2
AGAACGAGGGCACGCTAAGTTGATAGCAGAGTAG,PBM binding z-score,[1],0.75
same,PBM binding z-score,[2],0.717
same,PBM binding z-score,[3],-0.396
same,PBM binding z-score,[4],0.353
same,PBM binding z-score,[5],-0.515
same,PBM binding z-score,[6],2.07
same,PBM binding z-score,[7],2.2
same,PBM binding z-score,[8],1.87
same,PBM binding z-score,[9],0.473
same,PBM binding z-score,[10],1.22
TGTCAAAGTTCAAAGGTAACGTACGTATCCACAC,PBM binding z-score,[1],7.21
same,PBM binding z-score,[2],6.37
same,PBM binding z-score,[3],4.32
same,PBM binding z-score,[4],4.74
same,PBM binding z-score,[5],1.52
same,PBM binding z-score,[6],5.75
same,PBM binding z-score,[7],8.65
same,PBM binding z-score,[8],7.29
same,PBM binding z-score,[9],4.86
same,PBM binding z-score,[10],7.11
CCTATTAGTTGACCATAAGGGCAACCGCAGCTCG,PBM binding z-score,[1],1.1
same,PBM binding z-score,[2],0.581
same,PBM binding z-score,[3],0.369
same,PBM binding z-score,[4],0.306
same,PBM binding z-score,[5],0.642
same,PBM binding z-score,[6],0.449
same,PBM binding z-score,[7],0.36
same,PBM binding z-score,[8],0.368
same,PBM binding z-score,[9],-0.191
same,PBM binding z-score,[10],0.0579
AGTCAAAGTTGACTAGGTAACGTAAGATTCAGCT,PBM binding z-score,[1],-0.527
same,PBM binding z-score,[2],-0.187
same,PBM binding z-score,[3],-0.527
same,PBM binding z-score,[4],-0.137
same,PBM binding z-score,[5],-0.608
same,PBM binding z-score,[6],1.41
same,PBM binding z-score,[7],2.01
same,PBM binding z-score,[8],2.7
same,PBM binding z-score,[9],0.453
same,PBM binding z-score,[10],1.91
CAAACTTGGTCAAGGTCAAAGTCGGTTTGTGCCA,PBM binding z-score,[1],4.61
same,PBM binding z-score,[2],4.38
same,PBM binding z-score,[3],2.94
same,PBM binding z-score,[4],3.8
same,PBM binding z-score,[5],0.689
same,PBM binding z-score,[6],4.46
same,PBM binding z-score,[7],2.73
same,PBM binding z-score,[8],3.77
same,PBM binding z-score,[9],1
same,PBM binding z-score,[10],2.73
GCGACTGGGACAAAGCAGGTTACCATAAGGTTGG,PBM binding z-score,[1],-0.198
same,PBM binding z-score,[2],-0.314
same,PBM binding z-score,[3],-0.305
same,PBM binding z-score,[4],-0.479
same,PBM binding z-score,[5],-0.971
same,PBM binding z-score,[6],0.611
same,PBM binding z-score,[7],0.76
same,PBM binding z-score,[8],0.524
same,PBM binding z-score,[9],-0.332
same,PBM binding z-score,[10],-0.0419
TCTATTAGTTGACGGGCAACCGACGAGTCCGTTT,PBM binding z-score,[1],0.51
same,PBM binding z-score,[2],0.776
same,PBM binding z-score,[3],0.073
same,PBM binding z-score,[4],0.407
same,PBM binding z-score,[5],0.493
same,PBM binding z-score,[6],0.565
same,PBM binding z-score,[7],0.00282
same,PBM binding z-score,[8],1.62
same,PBM binding z-score,[9],3.47
same,PBM binding z-score,[10],2.48
CAAACTAGGTCGAAGGTCAAAGTCGAGCCAACCA,PBM binding z-score,[1],5.22
same,PBM binding z-score,[2],4.73
same,PBM binding z-score,[3],2.22
same,PBM binding z-score,[4],4.63
same,PBM binding z-score,[5],0.602
same,PBM binding z-score,[6],6.98
same,PBM binding z-score,[7],12.4
same,PBM binding z-score,[8],10.2
same,PBM binding z-score,[9],10.9
same,PBM binding z-score,[10],12.7
CCTCGGAGGACAGAACGTCAGAGCTGTCCGCTTT,PBM binding z-score,[1],-0.455
same,PBM binding z-score,[2],-0.498
same,PBM binding z-score,[3],-0.707
same,PBM binding z-score,[4],-1.16
same,PBM binding z-score,[5],-1.1
same,PBM binding z-score,[6],-1.32
same,PBM binding z-score,[7],-0.391
same,PBM binding z-score,[8],-1.32
same,PBM binding z-score,[9],-1.28
same,PBM binding z-score,[10],-1.56
AGAACGAGGGCACGCTGAGTTGATAGCAGAGTAG,PBM binding z-score,[1],0.783
same,PBM binding z-score,[2],0.47
same,PBM binding z-score,[3],-0.551
same,PBM binding z-score,[4],0.0516
same,PBM binding z-score,[5],-0.876
same,PBM binding z-score,[6],2.36
same,PBM binding z-score,[7],2.01
same,PBM binding z-score,[8],1.79
same,PBM binding z-score,[9],0.0193
same,PBM binding z-score,[10],0.94
CAAACTAGGTCAAGGCCAAAGTCGGTTTGTGCCA,PBM binding z-score,[1],3.98
same,PBM binding z-score,[2],2.52
same,PBM binding z-score,[3],0.111
same,PBM binding z-score,[4],1.71
same,PBM binding z-score,[5],-0.0886
same,PBM binding z-score,[6],4.91
same,PBM binding z-score,[7],8.07
same,PBM binding z-score,[8],6.77
same,PBM binding z-score,[9],4.34
same,PBM binding z-score,[10],6.26
CGAACTAGGTCATTGACGGGACAGTGAATAGTAA,PBM binding z-score,[1],4.27
same,PBM binding z-score,[2],2.52
same,PBM binding z-score,[3],0.242
same,PBM binding z-score,[4],1.81
same,PBM binding z-score,[5],-0.0446
same,PBM binding z-score,[6],4.64
same,PBM binding z-score,[7],7.48
same,PBM binding z-score,[8],6.38
same,PBM binding z-score,[9],3.39
same,PBM binding z-score,[10],5.82

# — the supplement of paper PMC6555819
